{"source": "ChEMBL document CHEMBL4513135", "about": "“CO-ADD screening of IQOG CSIS (Spain) compounds”", "note": "Entries with a potency or affinity are not part of this list.", "data": [{"system": "Cryptococcus neoformans", "conditions": "Concentration 32 ug.mL-1; ASSAY_TEST Inhibition of Fungal Growth; detection method Resazurin; Absorption (OD600-OD570); plate type 384well; NBS; CORNING #3640", "units": {"Inhibition": "%"}, "values": [{"smiles": "CN(N=O)C(=O)NC1(C(=O)O)CC1c1ccccc1", "note": "(stereo not given)", "Inhibition": -0.92}, {"smiles": "COc1ccc2cc(C=O)c(Cl)nc2c1", "Inhibition": 26.83}, {"smiles": "N#Cc1c(Cl)nc(Cl)c(C#N)c1-c1ccccc1", "Inhibition": -43.27}, {"smiles": "CCOC(=O)C1=C(C)Nc2nc3c(c(N)c2C1c1cccc(OC)c1)CCCC3", "note": "(stereo not given)", "Inhibition": -90.12}, {"smiles": "N#Cc1cc(C#N)c(N2CCC(O)CC2)nc1N", "Inhibition": -52.44}, {"smiles": "Cc1nn(-c2ccccc2)c2ncnc(Nc3ccccc3)c12", "Inhibition": -2.23}, {"smiles": "Cl.Nc1c2c(nc3c1C(c1c(Cl)cccc1Cl)c1ccc4ccccc4c1O3)CCCC2", "note": "(stereo not given)", "Inhibition": -3.69}, {"smiles": "C#CCNc1nc(N)c(C#N)c(-c2ccccc2)c1C#N", "Inhibition": -2.34}, {"smiles": "C#CCN1CCc2nc3nc(N(C)C)c(C#N)cc3c(N)c2C1", "Inhibition": -99.98}, {"smiles": "COc1ccc(C=C2N=C(c3ccccc3)OC2=O)cc1", "Inhibition": -7.5}, {"smiles": "N#CC1(Br)C(=NBr)Oc2ccc3ccccc3c2C1c1cccc([N+](=O)[O-])c1", "note": "(stereo not given)", "Inhibition": -42.61}, {"smiles": "C#CCN(C)Cc1cc2cc(OCCC3CCN(Cc4ccccc4)CC3)ccc2n1C.Cl", "Inhibition": -83.46}, {"smiles": "CCOC(=O)CCc1c[nH]c2ccccc12", "Inhibition": -6.58}, {"smiles": "CCCCNNC(=O)c1cc2ccccc2[nH]1", "Inhibition": -1.71}, {"smiles": "CCC(Cc1ccccc1)NNC(=O)c1cc2ccccc2[nH]1", "note": "(stereo not given)", "Inhibition": -1.62}, {"smiles": "C#CCn1c(N)c(C#N)c2cc(O)ccc21", "Inhibition": -78.39}, {"smiles": "Cc1ccc2nc(Cl)c(/C=N/OCc3ccccc3)cc2c1", "Inhibition": -9.27}, {"smiles": "Cn1ccnc1C1c2c(nc3c(c2N)CCC3)Oc2ccc3ccccc3c21", "note": "(stereo not given)", "Inhibition": -36.13}, {"smiles": "C#CCNc1nc(OC)c(C#N)c(-c2ccccc2)c1C#N", "Inhibition": -26.89}, {"smiles": "Cl.ClCCCN1CCCC1", "Inhibition": -0.84}, {"smiles": "Cn1cc(C=O)c2ccccc21", "Inhibition": -4.31}, {"smiles": "CSC1=NC2(CC2c2ccccc2)C(=O)N1", "note": "(stereo not given)", "Inhibition": 1.03}, {"smiles": "C#CC[n+]1ccccc1N.[Br-]", "Inhibition": -3.96}, {"smiles": "CCOc1nc2nc(CCc3ccccc3)ccc2c(-c2ccccc2)c1C#N", "Inhibition": -42.89}, {"smiles": "O=C(N/N=C/c1c[nH]c2ccccc12)C(c1ccccc1)c1ccccc1", "Inhibition": -1.94}, {"smiles": "N#Cc1c(N)nc2[nH]nc(N)c2c1-c1ccccc1", "Inhibition": -62.75}, {"smiles": "COc1ccc2cc(C3C4=C(CC(C)(C)CC4=O)Oc4nc5c(c(N)c43)CCC5)c(Cl)nc2c1", "note": "(stereo not given)", "Inhibition": -1.53}, {"smiles": "N#CC1=C(N)NC(=O)CC1c1ccccc1", "note": "(stereo not given)", "Inhibition": -51.84}, {"smiles": "CCOC(=O)c1c(C)nc2nc3c(c(N)c2c1-c1ccc(OC)cc1)CCCCCC3", "Inhibition": -97}, {"smiles": "NC1(C(=O)O)CC1c1ccc2c(c1)OCO2", "note": "(stereo not given)", "Inhibition": -2.53}, {"smiles": "Cc1nn(-c2ccccc2)c2nc(C)n3nc(-c4ccccc4)nc3c12", "Inhibition": -5.73}, {"smiles": "Cc1[nH]nc2c1C(c1ccc(O)c(O)c1)C(C#N)=C(N)O2", "note": "(stereo not given)", "Inhibition": 0.65}, {"smiles": "CSC1=NC(=Cc2ccccc2)C(=O)N1C", "Inhibition": -9.15}, {"smiles": "CNC(=O)c1cc2cc(OC)ccc2[nH]1", "Inhibition": -6.03}, {"smiles": "Cc1nn(-c2ccccc2)c2ncnc(NCc3ccccc3)c12", "Inhibition": -3.05}, {"smiles": "Cl.ClCCCCCN1CCCCC1", "Inhibition": -4.11}, {"smiles": "N#CC1=C(N)Oc2c(ccc3ccccc23)C1c1ccccc1", "note": "(stereo not given)", "Inhibition": -37.74}, {"smiles": "C#CCNC(=O)c1cc2cc(OCCCC3CCN(Cc4ccccc4)CC3)ccc2[nH]1", "Inhibition": -106.43}, {"smiles": "CC(=O)N1CC(=O)NC1=S", "Inhibition": 1.05}, {"smiles": "O=Cc1c(-c2ccc(Br)cc2)nc2ccccn12", "Inhibition": -4.41}]}]}
